Experiment [1] concerns the target Estrogen receptor beta (Homo sapiens) (UniProt Q92731). The experiment is described as follows: OT_ER_ERbERb_0480: Odyssey Thera (OT) 8-hour HEK293T Protein-Complementation Assay for Estrogen Receptor-beta/-beta Homodimer (AID 2283357).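 Also: active means signal gain over DMSO baseline.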 The method, boiled down:
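Fluorescence gain from complemented reporter fragments on ER-beta LBD homodimer in HEK293T was quantified against DMSO controls after 8 h treatment, fixation in 4% formaldehyde and Draq5 staining.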

For experiment [2], the target named is human Peroxisome Proliferator-activated Receptor alpha (PPARa), PPARA (gene 5465) (UniProt Q07869). The experiment is described as follows: NVS_NR_hPPARa: NovaScreen (NVS) Nuclear Receptor Binding Assay for human Peroxisome Proliferator-activated Receptor alpha (PPARa) (AID 2283359).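 Also: activity means loss of TR-FRET signal versus DMSO baseline.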 The method, boiled down: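 One-hour incubation, cell-free extracted protein, TR-FRET binding readout; signal loss vs DMSO scored. Screen: 25 uM duplicates, confirmatory dose series for actives.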
Sequence of human Peroxisome Proliferator-activated Receptor alpha (PPARa), PPARA (gene 5465) (Q07869 whole entry, looked up): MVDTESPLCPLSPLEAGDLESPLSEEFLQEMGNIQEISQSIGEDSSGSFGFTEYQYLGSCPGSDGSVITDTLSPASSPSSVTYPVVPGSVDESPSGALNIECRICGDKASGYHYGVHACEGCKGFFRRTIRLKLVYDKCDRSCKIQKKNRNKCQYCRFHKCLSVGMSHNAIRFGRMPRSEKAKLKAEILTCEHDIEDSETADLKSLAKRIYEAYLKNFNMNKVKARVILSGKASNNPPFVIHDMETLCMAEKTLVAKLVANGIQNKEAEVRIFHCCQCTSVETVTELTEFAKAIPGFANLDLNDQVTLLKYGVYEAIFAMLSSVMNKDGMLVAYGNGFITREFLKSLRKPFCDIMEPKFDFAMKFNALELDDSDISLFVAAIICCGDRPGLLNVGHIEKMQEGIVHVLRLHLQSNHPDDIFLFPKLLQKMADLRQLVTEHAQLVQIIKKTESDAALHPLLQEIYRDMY

The target in experiment [3] is rat Mineralocorticoid Receptor (MR), Nr3c2 (gene 25672) (UniProt P22199). Description: NVS_NR_rMR: NovaScreen (NVS) Nuclear Receptor Binding Assay for rat Mineralocorticoid Receptor (MR) (AID 2283355). The method, boiled down:
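Single-concentration duplicate screen (25 uM) of radioligand binding in adrenalectomized rat brain supernatant; scintillation detection 24 h after dosing. Positive and negative controls ran on each plate, and confirmed actives went to concentration-response.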

In the next experiment the target is PGR (gene 5241) (UniProt P06401). The experiment is described as follows: NVS_NR_hPR: NovaScreen (NVS) Nuclear Receptor Binding Assay for human Progestron Receptor (PR) (AID 2283360).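 Also: active means loss of bound radioligand signal versus DMSO baseline.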 The method, boiled down: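 Cell-free radioligand binding using receptor protein extracted from T47D cells, read by scintillation counting 18 hours after dosing. Loss of signal relative to DMSO baseline indicates displacement; primary screen single concentration 25 uM in duplicate, actives followed in concentration series.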

In experiment [4] the target is Glucocorticoid receptor (Homo sapiens) (UniProt P04150). The experiment is described as follows: NVS_NR_hGR: NovaScreen (NVS) Nuclear Receptor Binding Assay for human Glucocorticoid Receptor (GR) (AID 2283363).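 Also: activity is loss of specific radioligand binding signal relative to DMSO.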 The method, boiled down: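 Single-readout cell-free binding: radioligand plus extracted receptor, 16-hour dosing, filter radiodetection; 25 uM duplicate primary, concentration series secondary.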

Experiment [5] concerns the target rat Androgen Receptor (AR), Ar (gene 24208) (UniProt P15207). The experiment is described as follows: NVS_NR_rAR: NovaScreen (NVS) Nuclear Receptor Binding Assay for rat Androgen Receptor (AR) (AID 2283366). The method, boiled down:
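Actives from a duplicate single-concentration (25 uM) primary run went on to concentration series. Displacement of radioligand was counted by filtration and scintillation, 18 h post-dose, using prostate extracts from testosterone-pretreated rats, with DMSO as baseline.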

In experiment [6] the target is Androgen Receptor/SRC-1 Co-activator, AR (gene 367) (UniProt P10275). Description: OT_AR_ARSRC1_0480: Odyssey Thera (OT) 8-hour HEK293T Protein-Complementation Assay for Androgen Receptor/SRC-1 Co-activator (AID 2283354).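 Also: hits raise the complementation signal above DMSO so AC50 marks enhancers.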 The method, boiled down: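 After 8 h dosing, stably expressing HEK293T cells with split-Venus AR/SRC-1 fusions were imaged (488, 635nm). The 488nm N/C ratio per image gave the endpoint, analysed in the positive direction against DMSO.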
Sequence of Androgen Receptor/SRC-1 Co-activator, AR (gene 367) (P10275 whole entry, looked up, the tested form may be a part): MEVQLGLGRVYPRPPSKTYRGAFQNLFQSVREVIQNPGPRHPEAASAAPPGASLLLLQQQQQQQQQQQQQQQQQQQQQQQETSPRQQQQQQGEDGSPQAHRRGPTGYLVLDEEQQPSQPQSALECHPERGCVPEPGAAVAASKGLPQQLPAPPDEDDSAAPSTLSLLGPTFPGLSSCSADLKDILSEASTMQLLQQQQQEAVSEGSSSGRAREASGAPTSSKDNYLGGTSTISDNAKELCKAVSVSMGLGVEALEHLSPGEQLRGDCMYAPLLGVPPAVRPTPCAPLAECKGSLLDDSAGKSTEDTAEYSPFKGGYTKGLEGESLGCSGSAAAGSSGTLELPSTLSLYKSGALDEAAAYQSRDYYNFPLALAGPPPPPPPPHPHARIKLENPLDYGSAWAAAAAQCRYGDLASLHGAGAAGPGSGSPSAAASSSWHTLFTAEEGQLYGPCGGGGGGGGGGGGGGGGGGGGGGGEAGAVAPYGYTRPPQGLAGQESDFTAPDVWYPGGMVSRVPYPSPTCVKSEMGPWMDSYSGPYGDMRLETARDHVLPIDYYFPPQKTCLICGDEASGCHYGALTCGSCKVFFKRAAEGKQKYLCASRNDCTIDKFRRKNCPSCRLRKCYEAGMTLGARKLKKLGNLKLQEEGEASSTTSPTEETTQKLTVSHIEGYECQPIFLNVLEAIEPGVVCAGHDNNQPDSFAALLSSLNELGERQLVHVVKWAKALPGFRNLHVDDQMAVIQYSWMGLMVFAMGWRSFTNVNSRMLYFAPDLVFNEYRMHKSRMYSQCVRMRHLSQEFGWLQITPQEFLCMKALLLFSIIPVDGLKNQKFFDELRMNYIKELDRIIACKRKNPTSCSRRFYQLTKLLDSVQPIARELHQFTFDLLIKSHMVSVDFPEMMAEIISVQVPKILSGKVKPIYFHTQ

Experiment [7] deals with Agonist Androgen Response Element (ARE), AR (gene 367) (UniProt P10275). Description: OT_AR_ARELUC_AG_1440: Odyssey Thera (OT) 24-hour CHO-K1 Luciferase Assay for Agonist Androgen Response Element (ARE) (AID 2283379). The method, boiled down: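 Luminescence increase above DMSO, read after a 24 h compound treatment of CHO-K1 cells expressing an androgen response element luciferase reporter, gives the single primary endpoint; concentration-response fitting used the positive direction.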
Sequence of Agonist Androgen Response Element (ARE), AR (gene 367) (P10275 whole entry, looked up): as the sequence (P10275 whole entry, looked up, the tested form may be a part) above

Experiment [8] deals with Retinoic acid receptor alpha (Homo sapiens) (UniProt P10276). The experiment is described as follows: NVS_NR_hRAR_Antagonist: NovaScreen (NVS) Nuclear Receptor Binding Assay for human Retinoic Acid Alpha Receptor Antagonism (RAR) (AID 2283358). The method, boiled down: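 Chemicals were first tested in duplicate at 25 uM, then actives in concentration series, in a cell-free TR-FRET antagonist binding format. Measurements were taken 2 hours after dosing and loss of signal was evaluated against DMSO controls.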
Sequence of Retinoic acid receptor alpha (Homo sapiens) (P10276 whole entry, looked up): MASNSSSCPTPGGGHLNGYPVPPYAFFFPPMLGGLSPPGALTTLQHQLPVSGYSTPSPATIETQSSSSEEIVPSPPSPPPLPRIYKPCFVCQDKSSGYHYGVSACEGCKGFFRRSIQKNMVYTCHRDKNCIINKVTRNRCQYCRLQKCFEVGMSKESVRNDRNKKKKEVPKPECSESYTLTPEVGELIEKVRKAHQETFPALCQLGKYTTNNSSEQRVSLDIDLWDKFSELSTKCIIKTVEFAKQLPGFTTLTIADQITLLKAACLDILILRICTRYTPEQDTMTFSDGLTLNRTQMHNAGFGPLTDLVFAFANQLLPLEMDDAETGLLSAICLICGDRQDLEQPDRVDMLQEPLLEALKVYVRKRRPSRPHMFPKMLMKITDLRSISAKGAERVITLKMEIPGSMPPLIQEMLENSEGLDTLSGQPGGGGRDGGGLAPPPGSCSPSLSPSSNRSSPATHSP

Experiment [9] deals with Nuclear receptor subfamily 1 group I member 2 (Homo sapiens) (UniProt O75469). The experiment is described as follows: NVS_NR_hPXR: NovaScreen (NVS) Nuclear Receptor Binding Assay for human Pregnane X Receptor (PXR) (AID 2283365).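 Also: a drop in FRET signal versus DMSO baseline means the compound binds.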 The method, boiled down: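 Human PXR binding measured by TR-FRET in a cell-free format, 2 h exposure. Single-concentration duplicates at 25 uM preceded concentration-response retests of actives; endpoint fitted positively relative to DMSO, loss of signal indicating binding.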
Sequence of Nuclear receptor subfamily 1 group I member 2 (Homo sapiens) (O75469 whole entry, looked up): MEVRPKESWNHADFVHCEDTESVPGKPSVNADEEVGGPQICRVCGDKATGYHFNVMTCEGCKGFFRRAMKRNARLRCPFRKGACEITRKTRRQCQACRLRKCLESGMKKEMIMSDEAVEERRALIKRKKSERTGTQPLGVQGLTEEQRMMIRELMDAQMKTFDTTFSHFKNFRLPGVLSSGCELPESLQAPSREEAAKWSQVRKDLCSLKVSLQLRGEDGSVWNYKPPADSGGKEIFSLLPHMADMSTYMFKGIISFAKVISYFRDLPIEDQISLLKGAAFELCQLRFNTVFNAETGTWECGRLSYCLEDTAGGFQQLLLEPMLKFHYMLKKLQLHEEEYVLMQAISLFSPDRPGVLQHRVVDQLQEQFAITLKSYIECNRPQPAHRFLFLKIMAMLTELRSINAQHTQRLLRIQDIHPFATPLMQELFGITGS

The target in experiment [10] is Peroxisome proliferator-activated receptor gamma (Homo sapiens) (UniProt P37231). The experiment is described as follows: NVS_NR_hPPARg: NovaScreen (NVS) Nuclear Receptor Binding Assay for human Peroxisome Proliferator-activated Receptor gamma (PPARg) (AID 2283370). The method, boiled down: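 Fluorescence polarization readout of ligand binding to extracted human PPARg, measured at 2 h. Duplicate single-point screen at 25 uM, then concentration-series retesting; activity defined as signal loss versus DMSO.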

For experiment [11], the target named is Estrogen receptor (Homo sapiens) + Estrogen receptor beta (Homo sapiens) (UniProt P03372+Q92731). Description: OT_ER_ERaERb_1440: Odyssey Thera (OT) 24-hour HEK293T Protein-Complementation Assay for Estrogen Receptor-alpha/-beta Homodimer (AID 2283356).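 Also: heteromer of ER alpha and ER beta binding domains; hits raise reporter fluorescence and both agonists and antagonists give an increase.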 The method, boiled down: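 Fragment complementation between ER alpha (310-547) and ER beta (263-489) ligand-binding domains in HEK293T cells; signal read 24 h post-dosing by laser scanning cytometer. Gain of fluorescence relative to DMSO fitted.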

The target of experiment [12] is Estrogen receptor beta (Homo sapiens) (UniProt Q92731). Description: OT_ER_ERbERb_1440: Odyssey Thera (OT) 24-hour HEK293T Protein-Complementation Assay for Estrogen Receptor-beta/-beta Homodimer (AID 2283380).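 Also: scored as signal increase over DMSO baseline for both agonists and antagonists.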 The method, boiled down:
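HEK293T cells stably expressing human ER-beta LBD (aa 310-547) PCA homodimer pair, dosed 24 h; formaldehyde-fixed, Draq5-stained. Readout: increase in nuclear (agonist) or nuclear plus cytoplasmic (antagonist) fluorescence intensity versus DMSO, gain-of-signal fitting.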

Experiment [13] has as its target Retinoic acid receptor alpha (Homo sapiens) (UniProt P10276). The experiment is described as follows: NVS_NR_hRARa_Agonist: NovaScreen (NVS) Nuclear Receptor Binding Assay for human Retinoic Acid Alpha Receptor Agonism (RAR) (AID 2283361). The method, boiled down: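 Compounds screened at 25 uM, duplicate, then in concentration series if active. Detection: TR-FRET gain of signal versus DMSO after 2 h with cell-free extracted RARα.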

Experiment [14] addresses guinea pig Sigma Receptor, Non-selective Binding, SIGMAR1 (gene 100135589) (UniProt Q60492). The experiment is described as follows: NVS_OR_gSIGMA_NonSelective: NovaScreen (NVS) Nuclear Receptor Binding Assay for guinea pig Sigma Receptor, Non-selective Binding (AID 2283367). The method, boiled down:
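Test chemicals were screened in duplicate at 25 uM, then in concentration series if active, against radioligand binding to guinea pig brain membranes; filtration and scintillation counting at 1 h measured remaining bound ligand.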

Results filed as inconclusive are left out. Active and inactive are the calls of the source. The calls were made as follows: active = hit-call score of the fitted dose curve at least 0.9, where 1 is the maximum; inconclusive = response in the unintended direction; inactive = score below 0.9.

Sequence of rat Androgen Receptor (AR), Ar (gene 24208) (P15207 whole entry, looked up): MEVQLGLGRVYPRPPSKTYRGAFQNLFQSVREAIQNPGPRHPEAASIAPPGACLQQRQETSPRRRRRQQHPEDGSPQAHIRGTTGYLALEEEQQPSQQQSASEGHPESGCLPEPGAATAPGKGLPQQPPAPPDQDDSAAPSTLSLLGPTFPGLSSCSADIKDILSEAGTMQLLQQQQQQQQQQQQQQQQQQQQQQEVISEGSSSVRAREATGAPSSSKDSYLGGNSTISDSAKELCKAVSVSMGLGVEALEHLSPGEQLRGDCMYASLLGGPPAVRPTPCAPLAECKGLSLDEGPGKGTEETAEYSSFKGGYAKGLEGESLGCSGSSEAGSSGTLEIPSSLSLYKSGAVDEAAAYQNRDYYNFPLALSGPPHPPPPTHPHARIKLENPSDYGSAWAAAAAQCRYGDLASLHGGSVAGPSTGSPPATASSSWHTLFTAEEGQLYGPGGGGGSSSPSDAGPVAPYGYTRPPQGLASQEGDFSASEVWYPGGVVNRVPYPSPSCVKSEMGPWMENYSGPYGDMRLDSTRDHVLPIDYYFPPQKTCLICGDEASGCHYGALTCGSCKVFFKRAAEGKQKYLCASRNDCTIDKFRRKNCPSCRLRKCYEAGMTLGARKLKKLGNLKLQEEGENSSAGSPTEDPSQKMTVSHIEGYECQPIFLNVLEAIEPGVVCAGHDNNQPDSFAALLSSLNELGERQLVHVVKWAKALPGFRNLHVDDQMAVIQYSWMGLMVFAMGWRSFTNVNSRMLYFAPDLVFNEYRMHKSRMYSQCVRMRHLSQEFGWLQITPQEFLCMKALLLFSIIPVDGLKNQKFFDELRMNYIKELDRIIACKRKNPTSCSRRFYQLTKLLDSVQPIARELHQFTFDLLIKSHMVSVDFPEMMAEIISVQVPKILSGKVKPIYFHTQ
Sequence of Estrogen receptor beta (Homo sapiens) (Q92731 whole entry, looked up, the tested form may be a part): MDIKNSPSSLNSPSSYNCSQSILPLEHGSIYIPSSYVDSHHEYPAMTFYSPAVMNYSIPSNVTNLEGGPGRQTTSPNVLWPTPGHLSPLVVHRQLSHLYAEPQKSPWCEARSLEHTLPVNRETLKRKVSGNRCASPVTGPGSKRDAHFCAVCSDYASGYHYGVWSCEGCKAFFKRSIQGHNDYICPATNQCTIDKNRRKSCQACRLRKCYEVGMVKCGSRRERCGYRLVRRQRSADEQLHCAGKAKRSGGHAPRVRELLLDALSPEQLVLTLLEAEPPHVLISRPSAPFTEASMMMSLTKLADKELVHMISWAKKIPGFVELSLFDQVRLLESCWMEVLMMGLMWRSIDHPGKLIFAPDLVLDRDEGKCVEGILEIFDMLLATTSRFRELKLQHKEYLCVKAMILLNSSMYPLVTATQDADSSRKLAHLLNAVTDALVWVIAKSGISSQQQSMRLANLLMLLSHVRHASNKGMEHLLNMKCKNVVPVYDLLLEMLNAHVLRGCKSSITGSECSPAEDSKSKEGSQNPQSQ
Sequence of guinea pig Sigma Receptor, Non-selective Binding, SIGMAR1 (gene 100135589) (Q60492 whole entry, looked up): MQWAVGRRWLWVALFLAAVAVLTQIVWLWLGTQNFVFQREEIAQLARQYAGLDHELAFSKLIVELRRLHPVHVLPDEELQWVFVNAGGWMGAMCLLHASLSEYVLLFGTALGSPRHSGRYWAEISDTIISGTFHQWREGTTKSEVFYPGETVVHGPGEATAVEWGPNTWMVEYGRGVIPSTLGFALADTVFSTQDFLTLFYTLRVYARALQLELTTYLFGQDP

With `c1ccc(Oc2ccccc2)cc1`, the molecule was called inactive in [1].
Still for that read-out and setting: the same measure for `CCCCCCC(=O)c1ccccc1`: “inactive”; for `COC(=O)c1ccc(C)cc1C1=NC(C)(C(C)C)C(=O)N1` (centres undefined) (tested in a mixture with another compound): “inactive”.
Consider `CCCCCC(C=O)=Cc1ccccc1`, for which the result in experiment [1] and in experiment [2] was inactive.
One may read the AC50 as the concentration giving half of the maximal activity seen. In the case of `Oc1c(Cl)cc(Cl)c(Cl)c1Cc1c(O)c(Cl)cc(Cl)c1Cl`, the molecule was classed as inactive (in experiment [3]; in the experiment with PGR (gene 5241)). Besides, the concentration at half-maximal activity (AC50) in [4] was 4.34 µM (active); in experiment [5] it was 2.06 µM (active).
In the case of `O=C(c1ccccc1)C(O)c1ccccc1` (centres undefined), the call in experiment [1] was inactive.
Same read-out and setting: for `CCC1(C)NC(=O)NC1=O` (centres undefined) the value was “inactive”.
`BrCc1cccc(Oc2ccccc2)c1`: the call in experiment [6] and in experiment [7] was inactive. In addition, the AC50 in experiment [1] was 60.7 µM (active).
In the case of `CC(=O)CC(=O)Nc1ccccc1`, the molecule was classed as inactive in [3].
Take `CC1CC(O)CC(C)(C)C1` (centres undefined): the call in [1] was inactive.
Take `OCc1cccc(Oc2ccccc2)c1`: the outcome in [6] and in experiment [7] was inactive. In addition, the AC50 in [1] was 47.7 µM (active).
As to `CCCCCCCCCCCCCCN(CCO)CCO`, the call in experiment [1], in experiment [8] and in [9] was inactive. In experiment [4], the AC50 was 8.13 µM (active).
For the molecule `CC(CN=Cc1ccccc1O)N=Cc1ccccc1O` (centres undefined), the outcome in [1] was inactive.
Take `Cc1ccc(S(=O)(=O)Oc2ccc(N=Nc3ccc(-c4ccc(N=Nc5c(O)ccc6cc(S(=O)(=O)O)cc(S(=O)(=O)O)c56)c(C)c4)cc3C)cc2)cc1`: the result in experiment [6], in experiment [1], in experiment [8], in experiment [2] and in experiment [10] was inactive. Further, the AC50 in [4] was 0.548 µM (active); in [9] it was 0.701 µM (active); in [5], 0.463 µM (active).
Regarding `CCc1cc(Cc2cc(CC)cc(C(C)(C)C)c2O)c(O)c(C(C)(C)C)c1`, the AC50 in experiment [6] is 15.8 µM (active). In addition, the result in experiment [1], in experiment [10] and in experiment [7] was inactive.
As to `CC(C)CCCCCCc1ccc(OCCOCCO)cc1`, the values for the AC50 in [11], in experiment [1] and in experiment [7] were 36.5 µM (active), 38.6 µM (active) and 3.19 µM (active), respectively. Moreover, the result in experiment [9] was inactive.
Regarding `CCCCCCCCC=CCCCCCCCC1=NCCN1CCO`, the AC50 in [6] is 23.3 µM (active); in [8] it was 25 µM (active); in experiment [4], 5.02 µM (active); in [5], 7.33 µM (active). The molecule was called inactive in experiment [1] and in experiment [7].
For `O=C(Nc1ccc2c(O)c(N=Nc3ccc(N=Nc4ccc(S(=O)(=O)O)cc4)cc3)c(S(=O)(=O)O)cc2c1)c1ccccc1`, the result in experiment [11], in experiment [1], in experiment [10] and in experiment [12] was inactive. Also, the AC50 in experiment [9] is 1.19 µM (active).
As to `Nc1ccc2cc(S(=O)(=O)O)cc(O)c2c1N=Nc1ccccc1C(F)(F)F`, the molecule was classed as inactive in experiment [1] and in experiment [12]. The AC50 was 0.155 µM (active) in experiment [2], 5.65 µM (active) in experiment [4] and 2.32 µM (active) in experiment [10].
On to `CCCCCCCCSCCO`, for which the molecule was called inactive in experiment [6] and in experiment [7].
As for `CCCCC1CCC(O)CC1` (centres undefined), the molecule was classed as inactive in experiment [6].
Take `CCCCOC(=O)CCCCCCCC(=O)OCCCC`: the outcome in experiment [1] was inactive.
For `Clc1ccc(C(c2ccccc2Cl)C(Cl)Cl)cc1` (centres undefined), the AC50 in experiment [1] is 3.87 µM (active). Besides, the molecule was called inactive in [2] and in experiment [9].
Regarding `OC[C@H]1O[C@@H]2O[C@H]3[C@H](O)[C@@H](O)[C@@H](O[C@H]4[C@H](O)[C@@H](O)[C@@H](O[C@H]5[C@H](O)[C@@H](O)[C@@H](O[C@H]6[C@H](O)[C@@H](O)[C@@H](O[C@H]7[C@H](O)[C@@H](O)[C@@H](O[C@H]8[C@H](O)[C@@H](O)[C@@H](O[C@H]9[C@H](O)[C@@H](O)[C@@H](O[C@H]1[C@H](O)[C@H]2O)O[C@@H]9CO)O[C@@H]8CO)O[C@@H]7CO)O[C@@H]6CO)O[C@@H]5CO)O[C@@H]4CO)O[C@@H]3CO`, the outcome in experiment [1] and in [2] was inactive. Moreover, in [9], the AC50 was 4.18 µM (active).
In the case of `CC1CCC(C(C)C)C(O)C1` (centres undefined), the call in [6], in [1], in experiment [7] and in [12] was inactive.
Consider `CCOC(=O)[C@@H](C)Oc1ccc(Oc2nc3ccc(Cl)cc3o2)cc1`, for which the molecule was called inactive in [6], in experiment [1], in experiment [7] and in [12].
Regarding `C=Cc1ccc(C)cc1`, in experiment [1], the outcome was inactive.
`C[Si](C)(C)O[Si](C)(C)C`: the call in [1] was inactive.
Still for that read-out and setting: the same measure for `C=C(C)[C@@H]1CC=C(C)C(=O)C1`: “inactive”.
Take `CCCCC(CC)COC(=O)c1ccc(O)cc1` (centres undefined): the AC50 in experiment [1] is 0.91 µM (active); in [4], 3.11 µM (active); in experiment [12], 1.92 µM (active). Moreover, the molecule was classed as inactive in [2], in experiment [13] and in experiment [9].
Regarding `C[C@H]1O[C@@H](O[C@H]2[C@@H](O)C[C@H](O[C@H]3[C@@H](O)C[C@H](O[C@H]4CC[C@@]5(C)[C@H](CC[C@@H]6[C@@H]5C[C@@H](O)[C@]5(C)[C@@H](C7=CC(=O)OC7)CC[C@]65O)C4)O[C@@H]3C)O[C@@H]2C)C[C@H](O)[C@@H]1O`, the result in experiment [6], in experiment [1], in experiment [10] and in experiment [7] was inactive.
`CC(C=O)Cc1ccc(C(C)(C)C)cc1` (centres undefined): the molecule was classed as inactive in [6] and in experiment [1]. Also, the AC50 in experiment [14] was 2.97 µM (active).
On to `CC(C)Nc1nc(N)nc(Cl)n1`, for which the result in experiment [1] was inactive.
For the molecule `CCc1ccc(O)cc1`, the outcome in experiment [6], in experiment [1], in [9] and in experiment [7] was inactive.
Turning to `CCCCCCCCCCCCCC(=O)OCC(O)CO` (centres undefined), the outcome in experiment [6], in experiment [1], in experiment [7] and in experiment [12] was inactive.

The values above are taken from PubChem BioAssay (EPA / NIEHS).
